Compound activity deposited in PubChem by National Center for Advancing Translational Sciences (NCATS).
DT40 TDP1 CPT – DT40-hTDP1 cell growth loss with CPT. chicken DT40 Tdp1-/-;hTDP1 cells + 20 nM CPT, ATP luminescence, 48 h. Potency, µM (highest dose often 46.2 µM), inactives show top-dose activity change, negative = growth inhibition, hits mostly inhibitors. actives 12% (n = 420,000); further: potency means the concentration at half of the fitted maximal effect; nearly all actives have a fitted effect of over 55% in size
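Cell growth measured by CellTiter-Glo luminescence after a minimum 48 h, 37 C compound exposure with 20 nM CPT in Tdp1-knockout DT40 cells stably expressing hTDP1, seeded 400/well; qHTS titration format.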
IL-1B inflam inh – inhibitors of inflammasome signaling (IL-1 beta secretion) | THP-1 LPS/ATP IL-1B secretion, AlphaLISA, 16 h; hits give low values | activity change, % at 57.5 µM | actives 4.7% (n = 360,000) | AID 743279; in the data active means activity change below about -50%; inconclusive means mostly about -30% to -49%
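Secreted IL-1B measured by AlphaLISA bead assay after 16 h compound exposure of THP-1 cells; compounds (final up to 57.5 uM) added 1 h before LPS (250 ng/mL) and ATP (1.25 mM) stimulation; lower signal means less secretion.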
ELG1 repair inh – inhibitors of ELG1-dependent DNA repair in HEK293T cells. HEK293T ELG1-luciferase reporter, luminescence, 16 h; DNA damage induced by 5-fluorouridine. actives 2.3% (n = 330,000). Potency, µM (series often up to 46.1 µM), for inactives: top-dose activity change, negative = inhibition, actives largely listed as inhibitors; further: potency means the concentration at half of the fitted maximal effect; nearly all actives have a fitted effect of over 55% in size
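Cells (2,000 per well) received 5-fluorouridine plus test compound or DMSO and were incubated 16 hr at 37 °C, 5% CO2. Luciferase activity was read by luminescence 30 min after ONE-Glo addition; signal suppression marked inhibition of damage-induced ELG1 function.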
DT40 TDP1 no CPT – qHTS for Inhibitors of human tyrosyl-DNA phosphodiesterase 1 (TDP1): qHTS in cells in absence of CPT; DT40 Tdp1-/- hTDP1 cells, no CPT, ATP luminescence, 48 h; Potency, µM (titrated, usually from 46.2 µM), without a hit: top-dose activity change, negative = growth inhibition, most hits filed as inhibitors; actives 15% (n = 420,000); AID 686978, 2013; further: potency means the concentration at half of the fitted maximal effect; nearly all actives have a fitted effect of over 55% in size
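Camptothecin absent (DMSO only). Human TDP1-complemented DT40 knockout cells, 400 cells/well, 37 °C for minimum 48 hr; ATP measured via CellTiter-Glo, 30 min dark incubation, luminescence.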
RORgamma inh – inhibitors of mouse ROR gamma transcriptional activity; Drosophila S2 Gal4-RORgamma UAS-luciferase reporter, 20 h; Potency, µM (series often up to 53.6 µM), inactives show top-dose activity change, negative = inhibition, most hits filed as inhibitors; actives 5.4% (n = 310,000); further: potency means the concentration at half of the fitted maximal effect; nearly all actives have a fitted effect of over 60% in size
Target sequence (P51450 whole entry, looked up, the tested form may be a part): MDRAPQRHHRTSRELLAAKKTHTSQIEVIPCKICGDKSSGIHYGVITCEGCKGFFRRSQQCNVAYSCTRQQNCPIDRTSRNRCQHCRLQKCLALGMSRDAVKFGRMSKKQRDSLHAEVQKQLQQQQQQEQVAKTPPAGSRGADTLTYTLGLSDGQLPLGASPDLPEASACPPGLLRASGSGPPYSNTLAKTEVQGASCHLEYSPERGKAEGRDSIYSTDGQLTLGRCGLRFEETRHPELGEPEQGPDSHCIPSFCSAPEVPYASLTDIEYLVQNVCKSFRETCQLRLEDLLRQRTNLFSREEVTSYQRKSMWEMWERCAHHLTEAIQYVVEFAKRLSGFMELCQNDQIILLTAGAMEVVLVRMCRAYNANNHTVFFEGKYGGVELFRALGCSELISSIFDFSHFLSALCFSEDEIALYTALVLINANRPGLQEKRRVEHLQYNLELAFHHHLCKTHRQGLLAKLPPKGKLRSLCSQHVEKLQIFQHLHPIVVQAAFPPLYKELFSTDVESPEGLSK
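Compounds are pin-transferred onto Drosophila Schneider cells expressing a copper-inducible Gal4–ROR gamma transactivation domain fusion. After 1 hr, copper sulfate is added to 700 uM final; luciferase is read 20 hr later.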
Gal4-VP16 FLuc – Gal4-VP16 reporter inhibition counter-screen | Drosophila S2 Gal4-VP16 UAS-luciferase, luminescence, 20 h | AID 2546 | actives 3.5% (n = 310,000) | Potency, µM (series often up to 53.6 µM), inactives show at the top dose activity, negative = inhibition, actives largely listed as inhibitors;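 further: Gal4-VP16 expression switched on by copper sulfate through the metallothionein promoter; potency means the concentration at half of the fitted maximal effect; nearly all actives have a fitted effect of over 50% in size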
The depositor's hits bear a star; ? = inconclusive; · = no result shown; [ ] = another dose, or the depositor's remark. In the library only some 21% were active in any assay of this set; here they are far more common. Unless noted, the call rests on the fitted dose curve; in most records, active means well fitted curve in the direction sought with a large enough effect; inconclusive means small, poorly fitted or top-dose-only effect, or another doubt; inactive means no such curve, though single readings can be large; an effect the other way counts as inactive or inconclusive. On the % scale 0 is the no-effect control and ±100 the full control effect.

SMILES | DT40 TDP1 CPT | IL-1B inflam inh | ELG1 repair inh | DT40 TDP1 no CPT | RORgamma inh | Gal4-VP16 FLuc
NC(=S)N/N=C/c1cccc(Br)c1 | ? | -16.8 | 6.2% | ? | 5.62µM* | ?
CC(C)(C)OC(=O)N1CCC(CC2CC(c3ccccc3)=NO2)(C(=O)NCc2ccccc2)CC1 (stereo unspecified) | ? | -25.3 | ? | ? | · | ·
COc1ccccc1OCC(=O)NNC(=O)c1ccoc1C | 14.6µM* | -8.8 | 3.1% | ? | -16.3% | -8.9%
CCOc1ccc(NC(=O)Nc2cccs2)cc1 | 10.3µM* | -11.2 | ? | 18.4µM* | -40.4% | ?
COc1ccccc1/C=C/C=N/N1CCN(Cc2ccccc2)CC1 | 12.1% | -2.5 | -4.0% | -28.3% | 8.7% | ?
COc1ncc2nc(-c3cn(C)c4ccccc34)c(=O)n(C)c2n1 | 0.3% | · | · | 2.9% | -2.9% | 1.5%
CC1(C(=O)NS(=O)(=O)c2cccs2)CCN1C(=O)c1ccccc1 (stereo unspecified) | 15.2% | 12.3 | · | 15.3% | · | ·
Cc1ccc(C(=O)N/C(=C\c2ccc(Br)cc2)c2nc(=S)[nH][nH]2)cc1 | ? | -78.9* | ? | ? | -43.9% | ?
CC1(C)CC(N=C=O)CC(C)(CN=C=O)C1 (stereo unspecified) | · | · | · | · | 1.4% | 0.6%
O=c1c2ccccc2c(C=Nc2cccc(O)c2)c(O)n1-c1ccc2c(c1)OCO2 | 6.51µM* | ? | -15.5% | 11.6µM* | ? | ?
CCOc1ccccc1-c1nnc2n1N=C(c1cc(OC)cc(OC)c1)CS2 | · | · | · | · | ? | 16.1%
Cn1nnc(NC(=S)NC(=O)c2ccc(-c3ccc(Br)cc3)o2)n1 | 11.8% | -13.0 | 8.0% | ? | 0.708µM* | 5.01µM*
Cc1ccc(CNC(=O)c2cccc3c2C(=O)c2ccc(N4CCOCC4)cc2S3(=O)=O)cc1 | ? | -2.4 | 11.6µM* | ? | · | ·
O=C(NCCCc1ccccc1)c1ccccc1O | ? | -20.3 | ? | ? | ? | 2.2%
COc1ccc2c(c1)-c1nc(NC(=O)c3cc(Cl)ccc3OC)sc1CC2 | 8.2µM* | · | · | ? | · | ·
CCC(C)(C)NC(=O)C1CCN(S(=O)(=O)c2c(C)noc2/C=C/c2ccc(C)cc2)CC1 | 23.1µM* | · | · | ? | · | ·
COc1ccc(CCNc2ncnc3sc(C(=O)N4CCCCC4)c(C)c23)cc1OC | 0.4%[9.04 µM] | · | · | 18.4µM* | · | ·
CC(C)Cn1c(N)c(C(=O)CSc2nnc(C3CC3)n2C2CC2)c(=O)n(C)c1=O | -8.0% | 2.2 | 0.1% | -29.1% | · | ·
CCOc1ccc(N(CC(=O)Nc2cccc(F)c2)S(=O)(=O)c2c(C)noc2C)cc1 | ? | -1.3 | ? | 20.6µM* | -5.9% | -20.1%
Cc1ccc(CN2CCN(/N=C/c3ccc(Cl)c([N+](=O)[O-])c3)CC2)cc1 | ? | -73.7* | -14.9% | ? | 13.0% | 13.7%
COc1cc(/C=N/NC(N)=S)cc(Br)c1OCc1ccccc1F | 6.51µM* | 32.2 | 23.1µM* | 6.51µM* | 1µM* | 4.47µM*
O=C1NC(Cc2ccccc2)c2nc3cc(Cl)ccc3c(=O)n2-c2ncccc21 (stereo unspecified) | ? | -14.3 | · | ? | · | ·
C[C@H](c1ccccc1)N1C[C@@H](COCc2ccccc2)Oc2cc(N3CC[C@@H](O)C3)ccc2S1(=O)=O | 20.6µM* | 12.2 | · | 23.1µM* | · | ·
Cc1ccc(C)c(NS(=O)(=O)c2ccccc2C)c1 | 5.4% | 12.1 | 0.8% | -5.4% | -18.0% | -8.0%
COC(c1ccccc1Br)C(C)/C=C/CCO (stereo unspecified) | · | · | · | · | -2.3%[10 µM] | 7.0%[10 µM]
SMILES | DT40 TDP1 CPT | IL-1B inflam inh | ELG1 repair inh | DT40 TDP1 no CPT | RORgamma inh | Gal4-VP16 FLuc
Cc1nc2ccccc2n1CCOc1ccc(F)cc1 | ? | -6.7 | -11.2% | 18.4µM* | 1.5% | ?
Cc1c(-c2ccccc2)oc2c(C(=O)N3CCN(c4ccc([N+](=O)[O-])cc4)CC3)cccc2c1=O | 16.4µM* | -6.2 | 3.26µM* | 20.6µM* | 19.1% | -0.5%
CCn1c(SCc2ccc(OC)c(F)c2)nc2ccccc2c1=O | ? | -15.2 | -13.9% | -69.7% | -37.6% | 3.0%
Cc1ccc(NC(=O)CN2CCN(c3ccccn3)CC2)c(Cl)c1 | -11.4% | -13.5 | 12.8% | ? | ? | 9.8%
CCOc1ccc(NC(=O)c2oc3ccccc3c2NC(=O)Cc2cccc(C)c2)cc1 | -28.0% | · | · | ? | · | ·
COc1ccc(N2CCN(C(=S)Nc3cc(C)ccc3C)CC2)cc1 | -8.6% | 4.0 | 4.3% | -11.0% | 2µM* | -18.1%
N#C/C(=C\c1ccc(O)cc1)C(=O)NCc1cccc(Cl)c1 | -6.8% | -15.8 | -6.8% | -3.8% | 24.9% | -0.1%
CC(=O)Nc1cc(-c2cccc(C(=O)N(C)C)c2)cn2c(-c3cccc(C(=O)N(C)C)c3)cnc12 | ? | -4.2 | · | ? | · | ·
CN(C(=O)COc1coc(CN2CCN(c3ccccc3)CC2)cc1=O)c1ccccc1 | -21.2% | 20.3 | 19.9% | -17.8% | · | ·
Cc1cc(C)cc(N2CC(c3nnc(NC(=O)c4ccco4)s3)CC2=O)c1 (stereo unspecified) | -18.5% | · | · | -23.9% | · | ·
COCC(=O)N1CCC2(CCN(Cc3ccccc3OC)CC2)CC1 | 5.3% | · | · | -9.0% | -24.1% | -6.0%
COc1ccc(/C=C2\COc3ccccc3C2=O)cc1OC | 14.6µM* | -98.5* | ? | 20.6µM* | ? | ?
CCn1c2ccc(F)cc2c2nc3ccccc3nc21 | -4.3% | -24.4 | -11.7% | ? | -27.3% | -4.8%
COc1ccc(C(=O)OCC(O)COC(=O)c2ccc(OC)cc2)cc1 | 4.5% | 99.7 | · | ? | · | ·
CCN(CC)CCNCC1C(=O)O[C@@H]2C[C@@]3(C)CCC[C@H](C)C3=C[C@H]12 (stereo partly specified) | ? | · | ? | 13µM* | 4.6% | 0.1%
O=C(Nc1ccc(F)cc1)C(c1cccc(F)c1)N1CCN(C(=O)c2ccco2)CC1 (stereo unspecified) | -24.7% | -3.5 | · | -28.5% | · | ·
Cn1c(=O)c2sccc2n2c(CCCC(=O)NC3CCCCC3)nnc12 | -14.9% | · | · | -2.7% | · | ·
O=C(COc1ccc(Cl)cc1)NCc1nnc(SCC(=O)N2CCCC2)o1 | 0.6% | 29.3 | -11.0% | 18.3% | -1.4% | 5.1%[10 µM]
CCOc1ccc(/C(O)=C/C(=O)C(=O)Nc2ccc(S(=O)(=O)NC(C)=O)cc2)cc1 | 25.9µM* | 0.0 | 10.7% | -18.5% | -10.3% | -0.9%
